Holding throughout (experiment): DAPPL (digital affinity profiling via proximity ligation, sequencing); 10 mM Tris-HCl pH 7.5, 50 mM NaCl, 1 mM DTT, 4% glycerol, room temperature, 30 min; GST-TFs on glutathione beads, 16-mer random dsDNA library, 0.1% formaldehyde crosslink after washing; high values mean tight binding
What all share (settings): protein: recombinant; tags: N-terminal GST; dsDNA, one strand shown

In one assay the target is T1, FLI1 (Homo sapiens, UniProt Q01543 1-452).
T1 sequence: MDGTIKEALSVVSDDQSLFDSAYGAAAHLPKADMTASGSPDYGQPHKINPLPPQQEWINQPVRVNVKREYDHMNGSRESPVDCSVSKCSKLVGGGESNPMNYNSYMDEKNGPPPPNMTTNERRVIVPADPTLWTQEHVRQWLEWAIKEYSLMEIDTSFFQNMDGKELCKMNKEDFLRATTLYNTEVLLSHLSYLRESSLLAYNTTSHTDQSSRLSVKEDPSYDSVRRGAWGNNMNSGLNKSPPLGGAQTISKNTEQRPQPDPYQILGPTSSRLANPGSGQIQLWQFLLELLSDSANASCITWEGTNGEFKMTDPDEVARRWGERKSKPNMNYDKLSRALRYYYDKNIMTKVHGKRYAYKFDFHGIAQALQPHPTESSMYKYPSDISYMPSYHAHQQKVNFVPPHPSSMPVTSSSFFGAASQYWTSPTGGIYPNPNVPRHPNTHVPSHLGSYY
The procedure, abridged:
(§1)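 Binding signal is defined as a hexamer's read frequency for one factor over its frequency for the tag-only sample. To obtain reads, GST-fused human transcription factors were expressed in yeast, captured on glutathione beads, barcoded with DNA and pooled with that sample. Pools met 200 nmole of a 16-mer random double-stranded DNA library in Tris/NaCl/DTT/glycerol buffer for 30 min at room temperature before washing, 0.1% formaldehyde crosslinking, proximity ligation (BsaI/T4 ligase, 1 h, 37 °C), PCR and Illumina NextSeq500 sequencing.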

The target of another assay is T2, ELK1 (Homo sapiens, UniProt P19419 1-428).
T2 sequence: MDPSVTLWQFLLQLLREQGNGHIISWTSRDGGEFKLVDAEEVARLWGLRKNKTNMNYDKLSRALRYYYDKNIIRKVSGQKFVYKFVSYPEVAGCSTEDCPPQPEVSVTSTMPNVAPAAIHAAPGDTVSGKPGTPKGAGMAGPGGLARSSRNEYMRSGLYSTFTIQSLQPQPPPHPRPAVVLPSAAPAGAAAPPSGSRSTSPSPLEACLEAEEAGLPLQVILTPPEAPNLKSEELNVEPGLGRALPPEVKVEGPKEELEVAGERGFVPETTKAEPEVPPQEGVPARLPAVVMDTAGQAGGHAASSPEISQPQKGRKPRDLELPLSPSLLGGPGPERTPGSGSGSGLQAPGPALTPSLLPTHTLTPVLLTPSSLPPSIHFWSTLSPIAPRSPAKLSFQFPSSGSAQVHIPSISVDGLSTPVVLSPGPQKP
The procedure, abridged: as §1

Another assay addresses T3, GABPA (Homo sapiens, UniProt Q06546 1-454).
T3 sequence: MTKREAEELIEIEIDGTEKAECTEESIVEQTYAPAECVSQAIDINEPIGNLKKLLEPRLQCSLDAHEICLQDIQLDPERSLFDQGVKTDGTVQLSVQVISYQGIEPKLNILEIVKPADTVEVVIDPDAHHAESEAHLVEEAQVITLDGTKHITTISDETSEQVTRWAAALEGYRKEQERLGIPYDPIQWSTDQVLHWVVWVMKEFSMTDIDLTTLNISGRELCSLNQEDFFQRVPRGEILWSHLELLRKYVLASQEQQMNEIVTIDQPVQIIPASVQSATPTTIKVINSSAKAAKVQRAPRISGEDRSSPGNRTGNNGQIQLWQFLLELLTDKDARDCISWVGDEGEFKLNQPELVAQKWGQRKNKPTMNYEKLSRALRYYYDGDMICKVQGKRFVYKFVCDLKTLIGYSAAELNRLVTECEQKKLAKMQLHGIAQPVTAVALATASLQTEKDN
An outline of the steps: as §1

The next assay addresses T4, ERG (Homo sapiens, UniProt P11308 1-479).
T4 sequence: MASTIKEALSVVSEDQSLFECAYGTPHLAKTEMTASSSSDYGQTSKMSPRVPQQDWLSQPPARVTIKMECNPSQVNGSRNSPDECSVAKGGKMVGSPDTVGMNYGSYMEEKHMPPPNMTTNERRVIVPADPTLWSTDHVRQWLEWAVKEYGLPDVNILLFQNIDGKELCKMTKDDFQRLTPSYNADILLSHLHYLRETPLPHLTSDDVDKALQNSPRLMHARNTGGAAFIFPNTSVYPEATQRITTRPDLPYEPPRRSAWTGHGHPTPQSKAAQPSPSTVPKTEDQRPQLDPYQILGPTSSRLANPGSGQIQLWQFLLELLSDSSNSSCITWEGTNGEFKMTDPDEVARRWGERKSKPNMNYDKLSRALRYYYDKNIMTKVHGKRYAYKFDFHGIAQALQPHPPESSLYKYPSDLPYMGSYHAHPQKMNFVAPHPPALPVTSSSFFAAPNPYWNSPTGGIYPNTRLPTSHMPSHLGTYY
An outline of the steps:
as §1

In the next assay the target is ELF1 (Homo sapiens, UniProt P32519 1-619). An outline of the steps: as §1
Sequence of ELF1 (P32519 whole entry): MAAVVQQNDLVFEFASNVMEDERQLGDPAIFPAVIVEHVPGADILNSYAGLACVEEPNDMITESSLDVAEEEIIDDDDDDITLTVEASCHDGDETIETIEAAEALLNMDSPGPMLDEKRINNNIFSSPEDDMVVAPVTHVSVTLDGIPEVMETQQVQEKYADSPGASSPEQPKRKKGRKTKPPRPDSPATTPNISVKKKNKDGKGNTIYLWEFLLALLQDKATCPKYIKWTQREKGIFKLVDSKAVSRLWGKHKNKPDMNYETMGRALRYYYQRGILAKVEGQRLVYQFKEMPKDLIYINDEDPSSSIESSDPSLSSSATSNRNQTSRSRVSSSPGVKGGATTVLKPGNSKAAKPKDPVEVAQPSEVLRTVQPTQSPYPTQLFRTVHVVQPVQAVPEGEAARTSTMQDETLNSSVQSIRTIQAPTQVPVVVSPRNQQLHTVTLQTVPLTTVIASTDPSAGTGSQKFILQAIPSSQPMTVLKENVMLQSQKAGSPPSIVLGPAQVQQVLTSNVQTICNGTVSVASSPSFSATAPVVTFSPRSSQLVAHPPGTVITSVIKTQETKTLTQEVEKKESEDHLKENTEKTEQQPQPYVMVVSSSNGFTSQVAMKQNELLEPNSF
For a further assay, the target named is T5, EHF (Homo sapiens, UniProt Q9NZC4 1-300).
T5 sequence: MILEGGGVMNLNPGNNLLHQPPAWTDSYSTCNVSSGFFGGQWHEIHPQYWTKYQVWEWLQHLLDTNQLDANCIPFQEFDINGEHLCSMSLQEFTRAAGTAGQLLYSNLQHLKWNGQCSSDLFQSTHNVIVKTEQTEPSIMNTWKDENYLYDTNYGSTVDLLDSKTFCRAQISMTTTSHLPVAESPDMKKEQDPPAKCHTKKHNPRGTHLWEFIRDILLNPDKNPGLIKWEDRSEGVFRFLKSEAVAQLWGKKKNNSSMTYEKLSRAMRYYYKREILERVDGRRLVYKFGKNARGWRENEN
The procedure, abridged:
as §1

Another assay concerns the target SPI1 (Homo sapiens, UniProt P17947 1-270). An outline of the steps: as §1
The target in another assay is SPIB (Homo sapiens, UniProt Q01892 1-262). An outline of the steps: as §1
Sequence of SPIB (Q01892 whole entry): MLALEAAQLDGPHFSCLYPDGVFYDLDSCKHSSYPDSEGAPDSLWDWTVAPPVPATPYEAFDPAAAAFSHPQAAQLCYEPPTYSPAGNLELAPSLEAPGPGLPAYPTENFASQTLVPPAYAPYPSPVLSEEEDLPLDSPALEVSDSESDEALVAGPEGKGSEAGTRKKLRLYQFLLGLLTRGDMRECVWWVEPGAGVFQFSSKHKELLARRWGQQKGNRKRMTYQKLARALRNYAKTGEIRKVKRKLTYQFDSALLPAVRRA
The next assay deals with T6, ELK3 (Homo sapiens, UniProt P41970 1-407).
T6 sequence: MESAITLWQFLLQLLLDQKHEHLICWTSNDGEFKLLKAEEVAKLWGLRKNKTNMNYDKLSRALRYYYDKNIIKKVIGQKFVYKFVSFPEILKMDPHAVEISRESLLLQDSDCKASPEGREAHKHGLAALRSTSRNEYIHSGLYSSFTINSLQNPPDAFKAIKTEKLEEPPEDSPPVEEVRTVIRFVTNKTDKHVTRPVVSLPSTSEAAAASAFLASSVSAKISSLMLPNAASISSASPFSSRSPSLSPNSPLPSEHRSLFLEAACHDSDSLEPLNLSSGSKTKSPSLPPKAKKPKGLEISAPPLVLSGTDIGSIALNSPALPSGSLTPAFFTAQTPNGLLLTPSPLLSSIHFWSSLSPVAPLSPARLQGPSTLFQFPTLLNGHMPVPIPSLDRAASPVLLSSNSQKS
The procedure, abridged: as §1

Turning to AATGTT, the binding signal with FLI1 was 1.55 fold enrichment (6-mer frequency, TF over GST control); with ELK1 it was 1.47 fold enrichment (6-mer frequency, TF over GST control); in the assay with GABPA, 1.49 fold enrichment (6-mer frequency, TF over GST control); in the assay with ERG, 1.48 fold enrichment (6-mer frequency, TF over GST control); with ELF1 it was 1.57 fold enrichment (6-mer frequency, TF over GST control); with EHF, 1.56 fold enrichment (6-mer frequency, TF over GST control). In addition, the binding signal is 1.47 fold enrichment (6-mer frequency, TF over GST control) with SPI1; 1.58 fold enrichment (6-mer frequency, TF over GST control) with SPIB; 1.47 fold enrichment (6-mer frequency, TF over GST control) with ELK3.
GTTCTA: the binding signal in the assay with FLI1 was 1.16 fold enrichment (6-mer frequency, TF over GST control); in the assay with ELK1, 1.28 fold enrichment (6-mer frequency, TF over GST control); in the assay with GABPA, 1.22 fold enrichment (6-mer frequency, TF over GST control); with ERG, 1.24 fold enrichment (6-mer frequency, TF over GST control); with ELF1 it was 1.31 fold enrichment (6-mer frequency, TF over GST control); with EHF, 1.12 fold enrichment (6-mer frequency, TF over GST control). Besides, the binding signal is 1.12 fold enrichment (6-mer frequency, TF over GST control) with SPI1; 1.32 fold enrichment (6-mer frequency, TF over GST control) with SPIB; 1.23 fold enrichment (6-mer frequency, TF over GST control) in the assay with ELK3.
On to GATGAC, for which the binding signal is 1.58 fold enrichment (6-mer frequency, TF over GST control) with FLI1; 1.51 fold enrichment (6-mer frequency, TF over GST control) in the assay with ELK1; 1.62 fold enrichment (6-mer frequency, TF over GST control) in the assay with GABPA; 1.59 fold enrichment (6-mer frequency, TF over GST control) in the assay with ERG; 1.6 fold enrichment (6-mer frequency, TF over GST control) with ELF1; 1.43 fold enrichment (6-mer frequency, TF over GST control) in the assay with EHF. The binding signal with SPI1 is 1.58 fold enrichment (6-mer frequency, TF over GST control); in the assay with SPIB it was 1.45 fold enrichment (6-mer frequency, TF over GST control); with ELK3, 1.45 fold enrichment (6-mer frequency, TF over GST control).
ACGTCT: the binding signal with FLI1 is 1.13 fold enrichment (6-mer frequency, TF over GST control); with ELK1, 1.2 fold enrichment (6-mer frequency, TF over GST control); with GABPA it was 1.14 fold enrichment (6-mer frequency, TF over GST control); in the assay with ERG, 1.22 fold enrichment (6-mer frequency, TF over GST control); in the assay with ELF1, 1.17 fold enrichment (6-mer frequency, TF over GST control); with EHF, 1.13 fold enrichment (6-mer frequency, TF over GST control). For the same sequence, the binding signal was 1.15 fold enrichment (6-mer frequency, TF over GST control) with SPI1; 1.35 fold enrichment (6-mer frequency, TF over GST control) with SPIB; 1.18 fold enrichment (6-mer frequency, TF over GST control) with ELK3.
Turning to TCCGAT, the binding signal with FLI1 was 1.32 fold enrichment (6-mer frequency, TF over GST control); with ELK1, 1.37 fold enrichment (6-mer frequency, TF over GST control); with GABPA it was 1.17 fold enrichment (6-mer frequency, TF over GST control); with ERG, 1.51 fold enrichment (6-mer frequency, TF over GST control); in the assay with ELF1, 1.27 fold enrichment (6-mer frequency, TF over GST control); with EHF, 1.36 fold enrichment (6-mer frequency, TF over GST control). The binding signal was 1.29 fold enrichment (6-mer frequency, TF over GST control) with SPI1; 1.24 fold enrichment (6-mer frequency, TF over GST control) with SPIB; 1.27 fold enrichment (6-mer frequency, TF over GST control) with ELK3.
Consider CTAGGT, for which the binding signal is 1.07 fold enrichment (6-mer frequency, TF over GST control) with FLI1; 1.13 fold enrichment (6-mer frequency, TF over GST control) with ELK1; 1.05 fold enrichment (6-mer frequency, TF over GST control) with GABPA; 1.14 fold enrichment (6-mer frequency, TF over GST control) with ERG; 1.2 fold enrichment (6-mer frequency, TF over GST control) with ELF1; 1.09 fold enrichment (6-mer frequency, TF over GST control) in the assay with EHF. Moreover, the binding signal with SPI1 was 1.05 fold enrichment (6-mer frequency, TF over GST control); with SPIB, 1.13 fold enrichment (6-mer frequency, TF over GST control); in the assay with ELK3, 1.13 fold enrichment (6-mer frequency, TF over GST control).
In the case of TCTGCT, the binding signal with FLI1 was 1.26 fold enrichment (6-mer frequency, TF over GST control); in the assay with ELK1, 1.3 fold enrichment (6-mer frequency, TF over GST control); in the assay with GABPA, 1.33 fold enrichment (6-mer frequency, TF over GST control); with ERG, 1.22 fold enrichment (6-mer frequency, TF over GST control); in the assay with ELF1, 1.45 fold enrichment (6-mer frequency, TF over GST control); with EHF, 1.55 fold enrichment (6-mer frequency, TF over GST control). In addition, the binding signal is 1.27 fold enrichment (6-mer frequency, TF over GST control) with SPI1; 1.22 fold enrichment (6-mer frequency, TF over GST control) with SPIB; 1.2 fold enrichment (6-mer frequency, TF over GST control) with ELK3.
For TTGACT, the binding signal with FLI1 was 1.19 fold enrichment (6-mer frequency, TF over GST control); in the assay with ELK1, 1.19 fold enrichment (6-mer frequency, TF over GST control); in the assay with GABPA, 1.15 fold enrichment (6-mer frequency, TF over GST control); with ERG, 1.18 fold enrichment (6-mer frequency, TF over GST control); with ELF1, 1.15 fold enrichment (6-mer frequency, TF over GST control); with EHF it was 1.06 fold enrichment (6-mer frequency, TF over GST control). Further, the binding signal was 1.19 fold enrichment (6-mer frequency, TF over GST control) with SPI1; 1.18 fold enrichment (6-mer frequency, TF over GST control) with SPIB; 1.03 fold enrichment (6-mer frequency, TF over GST control) with ELK3.

Values taken from paper PMC7862700, “An all-to-all approach to the identification of sequence-specific readers for epigenetic DNA modifications on cytosine”.
